# CBFb-RUNX1 inh: blocks binding between human CBF-beta and RUNX1. AlphaScreen CBFb-His/RUNX1-biotin binding, biochemical. Potency, µM (doses to about 59.8 µM), without a hit: at the highest dose activity, negative = inhibition, hits mostly inhibitors. 230,000 tested, under 10 active; also: % of control where 0% means no effect
#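 Compounds were screened at multiple concentrations against a preformed CBF-beta(His)/RUNX1(biotin) complex (30 nM of each) for 15 min at room temperature, followed by 90 min with nickel and streptavidin beads and AlphaScreen reading.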
# ERK EGF inh: inhibitors of EGF-stimulated ERK signaling pathway. HEK293-V1b, EGF-stimulated phospho-ERK AlphaScreen. Potency, µM (highest dose often 11.5 µM), without a hit: top-dose activity change, negative = inhibition, actives largely listed as inhibitors. actives 0.41% (n = 130,000). AID 1454;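 also: potency is read from the fitted curve at half-maximal effect; plate controls were stimulated vehicle wells for no effect and unstimulated vehicle basal for full effect; nearly all actives have a fitted effect of over 55% in size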
#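 HEK293 cells stably expressing V1b receptor, serum-reduced (1% FBS) overnight, got compound for 30 min at 37C, then 25 nM EGF for 5 min. Lysate phospho-ERK read by AlphaScreen SureFire; AC50 from Hill fits.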
# RGS12 GoLoco inh: RGS12 GoLoco-Gai1 interaction inhibition; Gai1:RGS12 GoLoco peptide FP, rhodamine, 10 min; AID 880; actives 0.44% (n = 230,000); P63096; Potency, µM (titrated, usually from 61.6 µM), without a hit: at the highest dose activity, negative = inhibition, usual class: inhibitors; active = well fitted inhibition curve with a large enough effect, not every such curve was filed as active; inactive = no such curve, though single readings can be large or run the other way; also: potency is read from the fitted curve at half-maximal effect; % is scaled to controls: 0 for no effect and ±100 for the full control effect; nearly all actives have a fitted effect of over 30% in size
# Target sequence (P63096 whole entry, looked up): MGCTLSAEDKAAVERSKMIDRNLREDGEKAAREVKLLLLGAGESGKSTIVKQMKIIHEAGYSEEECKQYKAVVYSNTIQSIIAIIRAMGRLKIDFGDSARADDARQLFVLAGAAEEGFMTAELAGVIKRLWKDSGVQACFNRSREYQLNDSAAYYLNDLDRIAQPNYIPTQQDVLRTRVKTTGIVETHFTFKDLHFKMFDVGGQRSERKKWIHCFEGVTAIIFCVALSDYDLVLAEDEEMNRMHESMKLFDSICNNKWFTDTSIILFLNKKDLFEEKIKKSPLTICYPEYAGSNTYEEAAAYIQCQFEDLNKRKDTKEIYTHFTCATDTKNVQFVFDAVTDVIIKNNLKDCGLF
# * = called active by the depositor; u = inconclusive; x = no result given; ! = not active in a repeat; [ ] = another dose, or the depositor's remark. Rows were chosen to be rich in hits. Some 0.5% of all compounds tested hit in one or more screens of this group. Unless noted, calls follow the shape of the dose curve; as a rule, active = well fitted curve in the direction sought with a large enough effect; inconclusive = small, poorly fitted or top-dose-only effect, or another doubt; inactive = no such curve, though single readings can be large; an effect the other way counts as inactive or inconclusive.
SMILES,CBFb-RUNX1 inh,ERK EGF inh,RGS12 GoLoco inh
Cc1nn(-c2ccc(S(=O)(=O)O)cc2)c(O)c1N=Nc1ccc(-c2ccc(N=Nc3ccc4c(S(=O)(=O)O)cc(S(=O)(=O)O)c(N)c4c3O)c(O)c2)cc1O.[Cu].[Cu],x,x,3.2µM*
Nc1c2ccccc2nc2ccccc12,12%,10%,-69%
O=[N+]([O-])c1cccc(-c2ccc(C(=S)N3CCN(c4ccccc4)CC3)o2)c1,3%,25µM*,-9%
CCN(Cc1ccccc1)c1ccc(N=Nc2nn(C)c(C)c2[N+](=O)[O-])cc1,x,20µM*,8%
Cc1cccc(NC(=O)CSc2nnc(-c3n[nH]c4ccccc34)o2)c1,0%,3%,3%
CC1=NN(c2ccccc2)C(=O)/C1=C/c1cccs1,-6%,5%,8%
c1ccc2[nH]c(CN3CCOCC3)nc2c1,1%,x,0%
O=c1c2ccccc2sn1-c1cc(S(=O)(=O)N2CCOCC2)ccc1N1CCOCC1,-1%,x,3.5µM*
COc1cc2ccc(=O)oc2cc1O,9%[21.7 µM],-14%,28µM*!
CC1=NN(c2ccccc2)C(=O)/C1=C\c1ccc(Br)s1,-12%,28µM*,-13%
COc1ccccc1/C=N\Nc1ccccc1[N+](=O)[O-],u,10µM*,-1%
OC(c1cc(-c2ccc(Cl)cc2)nc2ccccc12)C1CCCCN1 (stereo unspecified),1%,32µM*,9%
Oc1ccc2c(c1)OCC1(O)Cc3cc(O)c(O)cc3C21 (stereo unspecified),7%,u,-165%
COc1ccc(C2CC(c3ccccc3)Oc3ccc(OC)cc32)cc1 (stereo unspecified),11%,x,x
c1ccc2sc(SSc3nc4ccccc4s3)nc2c1,19%[21.7 µM],x,10µM*
CC[N+]1(CC(O)COC2CC(C)CC(C)(C)C2)CCOCC1 (stereo unspecified),9%,-8%[57.5 µM],5.6µM*
COC[C@H]1O[C@@H](c2c(OC)cc(OC)cc2OC)[C@H](OC)[C@@H](OC)[C@@H]1OC,-4%,-3%,1%
COc1ccc(-c2csc(NC(=O)c3ccc(N4C(=O)CCC4=O)cc3)n2)cc1,-1%,u,4%
O=[N+]([O-])c1nn(-c2ccc3c(c2)OCCO3)n(O)c1=Nc1ccc(Cl)cc1,-24%,x,-1%
CCC(/C=C1\Sc2ccc(OC)cc2N1CC)=C\c1sc2ccc(OC)cc2[n+]1CCCS(=O)(=O)[O-],-17%,u,-188%
Cc1ccc(Nc2c([N+](=O)[O-])c(=O)oc3ccccc23)cc1,-4%,5%,21%
COc1ccc(-c2nc(CN3CCN(c4cc(C)nc(C)c4)CC3)c(C)o2)c2ccccc12,4%,-16%,7%
COc1ccc2c(c1)O[C@@H](c1cccc(C(F)(F)F)c1)[C@H](OC(=O)Nc1cc(OC)c(OC)c(OC)c1)C2=O,-8%,-1%,-38%
CCOC(=O)N1CCc2c(sc(NC(=O)CN3CCN(C)CC3)c2C(=O)Nc2ccccc2)C1,6%,29%,61%
Cc1noc(C)c1-c1ccc2ncnc(NCc3ccc(C(F)(F)F)cc3)c2c1,2%,x,x
SMILES,CBFb-RUNX1 inh,ERK EGF inh,RGS12 GoLoco inh
COc1ccccc1CNc1cc(-c2ccccc2C(F)(F)F)ncn1,x,x,8%
Cc1cc(OI)c(C(C)C)cc1-c1cc(C(C)C)c(OI)cc1C,u,x,-16%
C=C(C#N)C(=O)OCC,6%[21.7 µM],x,-23%
Cc1cc2nc3c(=O)[nH]c(=O)nc-3n(C)c2cc1C=O,-17%,x,10µM*
O=C(/C=C/c1ccco1)Nc1nc(-c2ccccn2)cs1,u,1%,10%
CN1CCN(c2ncc3nc(-c4ccccc4)c(=O)n(C4CC4)c3n2)CC1,x,x,-10%
CCN(CC)Cc1cc(O)c(CN(CC)CC)cc1O,x,u,7.9µM*
CN(C)S(=O)(=O)c1ccc(-c2csc(N/N=C/c3ccco3)n2)cc1,-19%,20µM*,-9%
O=C(Nc1cccnc1)c1ccc(Cl)c(S(=O)(=O)N2CCc3ccccc32)c1,-6%,25µM*,-5%
CCN1CCN(C(=O)NC(C(=O)NC2C(=O)N3C(C(=O)O)=C(CSc4nnnn4C)CSC23)c2ccc(O)cc2)C(=O)C1=O (stereo unspecified),10%,17%,-17%
Cc1cc(=O)[nH]c2ccccc12,1%,x,6%
CCOC(=O)C1CCN(C2=C(NS(=O)(=O)c3ccc(Cl)cc3)C(=O)c3ccccc3C2=O)CC1,x,32µM*,7%
Cc1[nH]c2ccccc2c1/C=N/NS(=O)(=O)c1ccccc1,-2%,-10%,-3%
CC(=O)Nc1ccc(S(=O)(=O)NC2=C(N3CCN(Cc4ccccc4)CC3)C(=O)c3ccccc3C2=O)cc1,u,x,4%
